Experimental findings from PubChem BioAssay (NCI) are described below.

The structures appear in SMILES notation. About 83,000 compounds went through this panel and 20% of them were active in at least one assay; those are over-represented in the sample as a whole.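 Treatment: one concentration, 48 hours, 96-well format. Scoring: percent growth, with anything below 10 considered active.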 Values without a mark were called inactive. Activity calls are given as the source filed them.

Among the test systems are NCI-H23 lung; NCI-H226 lung; NCI-H322M lung; HOP-62 NSCLC; NCI-H460 lung; HOP-92 NSCLC; NCI-H522 lung; A549/ATCC NSCLC; 786-0 renal; COLO 205 colon.
Experiment in all cases: NCI-60 one-dose screen, 48 h (100 = growth as untreated, 0 = no growth, -100 = all killed)
Common to all, as to details: 10 µM

On to `CCSc1nc2c([nH]1)c(=O)n(C)c(=S)n2C`, for which the growth in the experiment on NCI-H23 lung is 98.6%; in the experiment with NCI-H226 lung, 117%; in the experiment on NCI-H322M lung it was 117%; in the experiment with HOP-62 NSCLC it was 98%; in the experiment on NCI-H460 lung it was 107%; with HOP-92 NSCLC, 103%. Further, the growth is 102% in the experiment with NCI-H522 lung, 107% in the experiment on A549/ATCC NSCLC, 100% in the experiment with 786-0 renal and 106% with COLO 205 colon.

On to `COc1cccc(-c2nnc(COc3ccc(-c4nc5ccccc5[nH]4)cc3OC)o2)c1`, for which the growth in the experiment on NCI-H23 lung is 92.7%; in the experiment on NCI-H226 lung it was 105%; in the experiment on NCI-H322M lung, 97.6%; in the experiment on HOP-62 NSCLC, 108%; in the experiment with NCI-H460 lung, 96.5%; with HOP-92 NSCLC, 93.8%. For the same compound, the growth in the experiment on NCI-H522 lung was 96.7%; in the experiment with A549/ATCC NSCLC, 97.1%; in the experiment with 786-0 renal it was 96.2%; in the experiment on COLO 205 colon, 85.4%.

Regarding `COc1ccccc1S(=O)(=O)Nc1ccc2c(c1)CN(C)C(=O)N2`, the growth was 56.7% in the experiment with NCI-H23 lung; 63% in the experiment on NCI-H226 lung; 42.9% in the experiment on NCI-H322M lung; 44.3% with HOP-62 NSCLC; 55.8% in the experiment on NCI-H460 lung; 2.37% (active) in the experiment on HOP-92 NSCLC. Moreover, the growth in the experiment on NCI-H522 lung was 26.1%; in the experiment on A549/ATCC NSCLC, 50.5%; in the experiment on 786-0 renal, 72.7%; with COLO 205 colon it was 38.4%.

Turning to `CCCc1c(C)nc2scc(-c3ccc(Cl)cc3)n2c1=O`, the growth in the experiment with NCI-H23 lung was 100%; in the experiment with NCI-H226 lung, -100% (active); with NCI-H322M lung, 102%; in the experiment on HOP-62 NSCLC, 88.9%; with NCI-H460 lung, 108%; in the experiment on HOP-92 NSCLC, 92.5%. For the same compound, the growth in the experiment on NCI-H522 lung was 94.3%; in the experiment with A549/ATCC NSCLC, 104%; in the experiment on 786-0 renal, 101%; in the experiment with COLO 205 colon it was 103%.

On to `O=C(CCc1ccccc1)N1CCN(C(=O)CCc2ccccc2)CC1`, for which the growth is 101% in the experiment on NCI-H23 lung; 99.3% with NCI-H226 lung; 95.2% in the experiment with NCI-H322M lung; 105% in the experiment on HOP-62 NSCLC; 114% in the experiment with NCI-H460 lung; 84.1% with HOP-92 NSCLC. Also, the growth in the experiment with NCI-H522 lung is 98.3%; in the experiment on A549/ATCC NSCLC it was 99.9%; with 786-0 renal, 94.6%; with COLO 205 colon, 102%.

On to `Cc1ccc2oc(=O)cc(/C(=C3/C=CC=N3)c3ccc[nH]3)c2c1`, for which the growth in the experiment on NCI-H23 lung is 9.51% (active); in the experiment on NCI-H226 lung it was -7.14% (active); in the experiment on NCI-H322M lung, 25.4%; with HOP-62 NSCLC it was -11.3% (active); in the experiment with NCI-H460 lung, -2.31% (active); with HOP-92 NSCLC, 7.28% (active). The growth is -33.2% (active) in the experiment on NCI-H522 lung, -21% (active) with A549/ATCC NSCLC, 3.15% (active) with 786-0 renal and -53.6% (active) with COLO 205 colon.

Turning to `Cc1cccc2c(Nc3ccc(NS(C)(=O)=O)cc3)c3ccc([N+](=O)[O-])cc3nc12`, the growth in the experiment on NCI-H23 lung was -17.6% (active); in the experiment with NCI-H226 lung it was -20.8% (active); with NCI-H322M lung, 36.4%; in the experiment with HOP-62 NSCLC, 14%; in the experiment on NCI-H460 lung, -34.6% (active); with HOP-92 NSCLC it was -16.7% (active). Moreover, the growth in the experiment on NCI-H522 lung was -68.3% (active); with A549/ATCC NSCLC, 1.51% (active); in the experiment with 786-0 renal it was 5.57% (active); with COLO 205 colon, 34.9%.

With `CCN(CC)c1ccc(/C=C/C2=[N+](C)c3ccccc3C2(C)C)c(C)c1`, the growth in the experiment on NCI-H23 lung was 11.1%; in the experiment on NCI-H226 lung, 17.7%; in the experiment with NCI-H322M lung, 27.6%; in the experiment with HOP-62 NSCLC, 5.39% (active); in the experiment with NCI-H460 lung, 2.94% (active); in the experiment with HOP-92 NSCLC it was -19.5% (active). Besides, the growth in the experiment with NCI-H522 lung was -14.4% (active); in the experiment with A549/ATCC NSCLC, 9.85% (active); with 786-0 renal, 13.1%; with COLO 205 colon, -58.4% (active).

As to `Cc1cc(=O)oc2cc(OCc3cn(CC(O)CO)nn3)ccc12` (stereo not given), the growth in the experiment with NCI-H23 lung is 94.1%; with NCI-H226 lung it was 104%; in the experiment on NCI-H322M lung it was 109%; in the experiment with HOP-62 NSCLC, 103%; with NCI-H460 lung, 111%; in the experiment on HOP-92 NSCLC it was 111%. Further, the growth was 107% with NCI-H522 lung, 105% with A549/ATCC NSCLC, 111% with 786-0 renal and 108% in the experiment with COLO 205 colon.

Take `C[C@]12CC[C@H]3[C@@H](CCC4=CC(=O)CC[C@@]43C)[C@@H]1CC[C@@H]2c1csc(N)n1`: the growth was 36.2% in the experiment on NCI-H23 lung; 60.1% with NCI-H226 lung; 110% with NCI-H322M lung; 70.2% with HOP-62 NSCLC; 42.4% in the experiment with NCI-H460 lung; 65.4% with HOP-92 NSCLC. For the same compound, the growth is 63.1% in the experiment with NCI-H522 lung, 60.7% in the experiment on A549/ATCC NSCLC, 68.1% with 786-0 renal and 25.6% in the experiment on COLO 205 colon.

`Oc1ccc(/C=N\Nc2ccccn2)c(O)c1`: the growth was 1.98% (active) in the experiment with NCI-H23 lung; 41.7% in the experiment with NCI-H226 lung; -5.61% (active) with NCI-H322M lung; 2.96% (active) with HOP-62 NSCLC; 3.15% (active) with NCI-H460 lung; 38.1% in the experiment on HOP-92 NSCLC. Besides, the growth with NCI-H522 lung is 23.7%; with A549/ATCC NSCLC, 26.6%; in the experiment with 786-0 renal, -13.2% (active); with COLO 205 colon, 69.1%.

For the compound `CCCc1c(CC)c(=N)c2ccccc2n1C`, the growth is 88% in the experiment on NCI-H23 lung; 83.2% with NCI-H226 lung; 71% with NCI-H322M lung; 68.2% in the experiment on HOP-62 NSCLC; 65.9% in the experiment on NCI-H460 lung; 76.1% in the experiment on HOP-92 NSCLC. The growth in the experiment with NCI-H522 lung was 73.6%; in the experiment with A549/ATCC NSCLC it was 50.4%; in the experiment on 786-0 renal, 41%; with COLO 205 colon, -18.5% (active).

For `COc1ccc(/C=C2\CCC3C(CCCC34OCCO4)C2=O)cc1` (stereo not given), the growth in the experiment on NCI-H23 lung is 94.2%; in the experiment with NCI-H226 lung, 97.8%; in the experiment on NCI-H322M lung it was 79.5%; in the experiment with HOP-62 NSCLC, 99.3%; in the experiment with NCI-H460 lung, 105%; in the experiment with HOP-92 NSCLC, 92.3%. The growth with NCI-H522 lung is -1.7% (active); in the experiment on A549/ATCC NSCLC, 89.7%; with 786-0 renal, 96.2%; in the experiment on COLO 205 colon it was 94.5%.

Take `CCOCC[P+](c1ccccc1)(c1ccccc1)c1ccccc1`: the growth was 36% in the experiment with NCI-H23 lung; 80% in the experiment with NCI-H226 lung; 82% in the experiment on NCI-H322M lung; 50.3% in the experiment on HOP-62 NSCLC; 58.7% in the experiment with NCI-H460 lung; -6.22% (active) in the experiment on HOP-92 NSCLC. For the same compound, the growth in the experiment on NCI-H522 lung was 26.2%; with A549/ATCC NSCLC, 45.3%; in the experiment on 786-0 renal, 72.5%; with COLO 205 colon, 44.5%.
